Results: article PMC4336329 (PLoS ONE, 2015)
The whole screen tested about 310,000 compounds, of which about 14,000 (4.5%) showed an effect of 50% or more. Effects have a minus sign here. Only a selection was taken, and strong results are over-represented in it overall.

Molecular target: human ether-à-go-go-related gene (hERG) potassium channel (human, UniProt Q12809)
Test: primary screen, population patch clamp on CHO cells stably expressing hERG; higher = less effect of the substance
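Further: peak tail current of the secondary pulse compared with the same well before compound.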

human ether-à-go-go-related gene (hERG) potassium channel, sequence (Q12809 whole entry, looked up): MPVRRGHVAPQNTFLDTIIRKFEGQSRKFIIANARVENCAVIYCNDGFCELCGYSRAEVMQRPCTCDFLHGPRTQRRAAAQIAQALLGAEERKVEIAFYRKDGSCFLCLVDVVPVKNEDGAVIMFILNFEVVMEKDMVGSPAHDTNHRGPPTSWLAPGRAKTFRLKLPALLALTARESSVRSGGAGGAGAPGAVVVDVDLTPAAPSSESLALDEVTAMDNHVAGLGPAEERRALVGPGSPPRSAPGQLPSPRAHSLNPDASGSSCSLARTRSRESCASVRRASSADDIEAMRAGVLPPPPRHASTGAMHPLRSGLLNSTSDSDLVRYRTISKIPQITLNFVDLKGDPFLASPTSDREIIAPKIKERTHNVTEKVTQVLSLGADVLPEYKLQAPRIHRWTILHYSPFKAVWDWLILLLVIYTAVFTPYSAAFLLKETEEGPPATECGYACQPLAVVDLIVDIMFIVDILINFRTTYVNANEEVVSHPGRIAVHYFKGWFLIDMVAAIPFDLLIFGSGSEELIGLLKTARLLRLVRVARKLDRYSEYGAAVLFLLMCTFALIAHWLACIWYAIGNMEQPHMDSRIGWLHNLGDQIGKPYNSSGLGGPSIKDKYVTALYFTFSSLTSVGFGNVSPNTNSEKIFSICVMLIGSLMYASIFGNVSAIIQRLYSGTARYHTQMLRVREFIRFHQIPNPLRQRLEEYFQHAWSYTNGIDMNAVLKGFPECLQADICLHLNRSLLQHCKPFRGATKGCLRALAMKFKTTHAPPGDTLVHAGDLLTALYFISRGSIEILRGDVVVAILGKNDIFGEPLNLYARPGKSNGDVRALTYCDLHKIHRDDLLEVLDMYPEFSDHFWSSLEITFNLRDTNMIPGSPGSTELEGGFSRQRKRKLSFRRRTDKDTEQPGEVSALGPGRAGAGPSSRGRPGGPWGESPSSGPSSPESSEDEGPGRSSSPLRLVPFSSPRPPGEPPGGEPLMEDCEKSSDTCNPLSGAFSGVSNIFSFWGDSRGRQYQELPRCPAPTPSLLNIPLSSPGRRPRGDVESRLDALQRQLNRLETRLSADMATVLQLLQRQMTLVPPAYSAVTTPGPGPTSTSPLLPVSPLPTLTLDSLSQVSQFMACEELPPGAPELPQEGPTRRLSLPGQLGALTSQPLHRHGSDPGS

Row | Compound | hERG current change (%, negative = inhibition) at 10uM
1 | CC(=O)Nc1cccc(NC(=O)c2cc([N+](=O)[O-])ccc2N2CCCCC2)c1 | -69.3%
2 | COc1cc(CN2CCCC(CCC(=O)NCc3ccc(C)o3)C2)cc2c1OCO2 (stereo not drawn) | -59.9%
3 | CCOC(=O)C1(C)NC(c2ccco2)C2C(=O)N(c3ccccc3)C(=O)C21 (stereo not drawn) | 10.4%
4 | CCN(CC)CC(=O)Nc1ccc(C)cc1C(=O)c1ccccc1 | -19.5%
5 | Cc1ccc(O)c(C(=O)c2cnc3onc(-c4ccc(F)cc4)c3c2)c1 | 4.58%
6 | Cc1ccc(NS(=O)(=O)c2cc([N+](=O)[O-])ccc2NNC(=S)Nc2cccc(Cl)c2)c(C)c1 | 26%
7 | Cc1ccc(C(=O)c2cc([N+](=O)[O-])ccc2N2CCOCC2)cc1C | -17%
8 | N/C(=N\OC(=O)CCC1CCCCC1)c1cccc([N+](=O)[O-])c1 | -15.1%
9 | N#Cc1ccsc1NC(=O)CN1CCN(Cc2ccccc2)CC1 | -66.4%
10 | Nc1ccccc1-c1nnc(-c2ccccc2N)n1N | 8.38%
11 | COc1ccc(CCC(C)Nc2cccc(C)c2)cc1 (stereo not drawn) | 4.48%
12 | COCCCNC(=O)c1ccc2c(c1)nc(C)n2-c1cccc(C)c1 | 6.05%
13 | O=[N+]([O-])c1ccc(Nc2ccccc2)c2nonc12 | -8.36%
14 | COc1ccc(CCNC(=O)COc2ncnc3cc([N+](=O)[O-])ccc23)cc1 | -16.5%
15 | N#Cc1nc(COc2cccc(Cl)c2)oc1N1CCCC1 | -47.5%
16 | CC(=O)N1CCc2cc(S(=O)(=O)CCC(=O)Nc3ccccc3F)ccc21 | 13.3%
17 | Cc1nc(Cl)c2c(n1)NC1=C(O2)C(=O)CCC1 | 14.7%
18 | CCN(CC)CCCN(Cc1cc2cc3c(cc2[nH]c1=O)OCO3)C(=S)Nc1ccccc1 | -45.9%
19 | CCN(CC(=O)Nc1ccc(NC(C)=O)cc1)C(=O)CSCC(=O)Nc1ccc(C)cc1 | 2.95%
20 | Cc1nnc(N2CCC(C(=O)NC3CCC(C)CC3)CC2)c2nn(-c3ccc(Cl)cc3)c(C)c12 (stereo not drawn) | 18.8%
21 | CCOc1ccc2c(c1)-c1c(ssc1=S)C(C)(C)N2C | -3.7%
22 | O=C(/C=C/c1ccc(Cl)cc1Cl)N1CCc2ccccc21 | -1.39%
23 | COc1ccc(Nc2nc(N3CCCC3)c3ccccc3n2)cc1.Cl | -70%

Row | Compound | hERG current change (%, negative = inhibition) at 10uM
24 | O=C(NC1CC(=O)N(c2ccc(Cl)cc2)C1)N1CCN(C(=O)c2ccco2)CC1 (stereo not drawn) | -91.6%
25 | Cc1c(C(=O)Nc2ccc(-c3nnc4n3CCCCC4)cc2)oc2c1ccc1ccccc12 | -13.8%
26 | CCCc1cc(=O)[nH]c(SCC(=O)N2CCN(c3ccc(F)cc3)CC2)n1 | -15.2%
27 | O=C(N/N=C/c1ccc(OC2CSC2)cc1)c1ccccc1 | -13.6%
28 | CCOC(=O)Cc1csc(NC(=O)NC2(C(F)(F)F)Oc3ccc(Cl)cc3O2)n1 (stereo not drawn) | 15.8%
29 | O=C1c2ccccc2C(=O)c2c1cccc2N1CCCC1 | -14.3%
30 | O=C(NCc1ccncc1)C1CCN(S(=O)(=O)c2cc(Cl)ccc2Cl)CC1 | -18.9%
31 | CC(C)CCNC(=O)CN(Cc1cccs1)C(=O)CCC(=O)Nc1nccs1 | -10.6%
32 | Cl.O=C(CN1C2=NCCN2c2ccccc21)c1ccco1 | -20.7%
33 | O=C(CSc1nccn1Cc1ccccc1)Nc1ccccc1 | 12.4%
34 | CN(CC(=O)Nc1ccccc1Cl)C(=O)COC(=O)c1cc([N+](=O)[O-])ccc1N1CCOCC1 | -44.4%
35 | COc1ccc(S(=O)(=O)N(CC(=O)NCc2ccccn2)c2ccc(Cl)cc2)cc1 | 13.3%
36 | CN(C)CCNC(=O)CNC(=S)N(CCCN1CCOCC1)Cc1cccs1 | 12.1%
37 | Fc1cccc(CCNCc2ccccn2)c1 | -6.71%
38 | CCC(CC)C1C(C#N)=C(N)Oc2cc(C)oc(=O)c21 (stereo not drawn) | -12.7%
39 | Cc1nc(-c2ccc(NC(=O)c3ccc(Br)o3)cc2)cs1 | 4.44%
40 | CCN1C(=O)CC(N2CCC(Cc3ccccc3)CC2)C1=O (stereo not drawn) | -2.52%
41 | COCCn1nnnc1CN1CCC(NC(=O)Nc2cccc(OC)c2)CC1 | 8.3%
42 | COc1ccccc1N(CC(O)COc1c(C)cc(C)cc1C)S(=O)(=O)c1ccccc1 (stereo not drawn) | -0.161%
43 | Cc1cc2nc3n(c2cc1C)CC1CC(C(=O)NCc2cccc(C(F)(F)F)c2)N(C)C31 (stereo not drawn) | -66.7%
44 | CCOC(=O)C1(Cc2cccc(OC)c2)CCN(C(C)CC(C)(C)O)CC1 (stereo not drawn) | -28.5%
45 | COc1ccc(CN2CCC(n3nccc3NC(=O)C3CC3)CC2)c(Cl)c1OC | -39.2%
46 | O=C(c1ccc(Br)cc1)c1cc([N+](=O)[O-])ccc1N1CCCCC1 | -25.3%

Row | Compound | hERG current change (%, negative = inhibition) at 10uM
47 | CC(Nc1ccccc1CO)C(=O)Nc1cccc(Cl)c1Cl (stereo not drawn) | 5.35%
48 | COc1ccccc1NC(CC(=O)c1ccccc1)C(=O)OCC(=O)c1ccc(Br)cc1 (stereo not drawn) | -3.81%
49 | O=C(NCC1CCCO1)C(c1ccncc1)N(Cc1ccc(F)cc1)C(=O)CN1C(=O)c2ccccc2S1(=O)=O (stereo not drawn) | -58.3%
50 | Cc1cc(NC(=O)COC(=O)C2CCCN2C(=O)c2cccs2)no1 (stereo not drawn) | -4.36%
51 | Cc1ccc(Cn2c(CN3CCN(C(=O)c4ccco4)CC3)nc3c2c(=O)n(C)c(=O)n3C)cc1 | -54.2%
52 | CC(C)N(C)C(=O)CCc1nnc(CCc2c[nH]c3ccccc23)o1 | 6.75%
53 | Cc1cc(C)c(C)c(S(=O)(=O)NCCCN2CCOCC2)c1C | 13.6%
54 | Cc1sc2ncnc(N3CCC(C(=O)N(C)CC(=O)Nc4ccccc4Cl)CC3)c2c1C | -67.7%
55 | COc1cc(NC(=O)c2ccc(F)cc2)c(OC)cc1Cl | 3%
56 | Cc1ccc(COCCN2CCN(S(=O)(=O)c3ccc(C)cc3)CCC2=O)cc1 | 6.17%
57 | O=[N+]([O-])c1cc(CN2CCCCCC2)ccc1O | 9.47%
58 | COc1ccc(NC(C)C(=O)Nc2cc(C(F)(F)F)ccc2N2CCOCC2)c(OC)c1 (stereo not drawn) | -19.2%
59 | CCn1c2ccccc2c2nnc(SCCN3CCOCC3)nc21 | 3.2%
60 | O=C(NC(=S)N1CCOCC1)c1ccccc1Cl | 12.7%
61 | COC(=O)Nc1ccc(S(=O)(=O)N(CCO)CC(F)(F)C(F)F)cc1 | 18.3%
62 | O=C(c1cc(C2CC2)on1)N1CCCC(N2CCN(c3ccc(F)cc3)CC2)C1 (stereo not drawn) | -63.7%
63 | Cc1cccc(-c2nc(CN3CCCC(C(=O)NC4CCC(C)CC4)C3)c(C)o2)c1 (stereo not drawn) | -68.4%
64 | COc1ccc(S(=O)(=O)N2CCCN(CC(=O)Nc3ccc(OC)c(Cl)c3)CC2)cc1 | -33.3%
65 | O/N=C\c1ccccc1Oc1ccc(F)cc1 | 12.8%
66 | COc1cccc(CN(CC(=O)NCc2ccccc2)S(=O)(=O)CCl)c1 | -16.8%
67 | Cc1ccc(Sc2nc(-c3ccccc3)nnc2C(F)(F)F)cc1 | 11.7%
68 | CC(=O)Nc1ccc2c(c1)N(S(=O)(=O)c1cccs1)CCC2 | -3.79%
69 | COc1nnc(-c2ccc(N3CCOCC3)c(NC(=O)C3CCCCC3)c2)c2ccccc12 | -37.3%

Row | Compound | hERG current change (%, negative = inhibition) at 10uM
70 | Cl.O=C(/C=C/c1cn(-c2ccccc2)nc1-c1ccc2c(c1)OCCO2)NCCCN1CCOCC1 | -5.65%
71 | NC(=O)Nc1ccc(Oc2c(F)c(F)c(F)c(F)c2F)cc1 | -11.5%
72 | COc1ccc(OCC(=O)Nc2ccc3c(c2)nc(CN2CCCC2)n3C)cc1 | -26.9%
73 | CCC(C)(C)NC(=O)C(c1cccnc1)N(C(=O)c1csnn1)c1ccc(C)cc1 (stereo not drawn) | 10.6%
74 | N#CC(CO)(Cc1ccc(OC(F)F)cc1)c1nc2ccccc2[nH]1 (stereo not drawn) | -52%
75 | O=C(CC(Cc1ccccc1)C(=O)O)Nc1ccc(F)cc1 (stereo not drawn) | 10.4%
76 | CCN(CC)c1nc(N)c([N+](=O)[O-])c(NCCO)n1 | 12.1%
77 | Cc1cc(C)cc(NC(=O)COC(=O)CN=C2NS(=O)(=O)c3ccccc32)c1 | 15.6%
78 | Cc1sc2ncnc(NCC3(N4CCOCC4)CCCCC3)c2c1C | -71.1%
79 | COc1ccc(C)cc1-n1nnnc1SCc1cc(=O)n2cc(C)ccc2n1 | -51.1%
80 | Cc1ccc(C)c(OC2=NS(=O)(=O)c3ccccc32)c1 | 23.2%
81 | Cc1nc(C(=O)NC2CC2)sc1C1(C)CC(c2ccccc2)=NO1 (stereo not drawn) | -8.63%
82 | O=C(c1ccc(-c2ccccc2)cc1)N1CCN(c2ccccc2F)CC1 | 7.96%
83 | COCCN(CC1CCCN(C2Cc3ccccc3C2)C1)C(=O)CCC(F)(F)F (stereo not drawn) | -55.4%
84 | C#CCOCCOCCOCCNc1nc(N2CCN(C(=O)C([C@@H](C)CC)n3cc(C(N)Cc4ccc(O)cc4)nn3)CC2)nc(N2CCN(C(=O)[C@H](CCC(=O)O)n3cc(C(N)[C@H](C)CC)nn3)CC2)n1.Cl (stereo partly drawn) | 4.5%
85 | CC1CN(S(=O)(=O)c2cccs2)CC(C)O1 (stereo not drawn) | -3.7%
86 | Cc1ccc(-n2c(-c3ccccc3)c[n+]3c2CCC3)cc1.[Br-] | -50.7%
87 | CCOC(=O)C1(Cc2cccc(F)c2)CCN(CC2CC2)CC1 | -33.4%
88 | CCc1ccc(CN(C)CC(=O)Nc2ccc3c(c2)CCC3)cc1 | 9.39%
89 | Cc1cccc(N2CCN(Cc3ccc4c(c3)OCO4)CC2)c1C | 3.83%
90 | C=CCn1c(=N)c(S(=O)(=O)c2ccc(C)c(C)c2)cc2c(=O)n3ccccc3nc21 | 14.3%
